# Assay results: ChEMBL document CHEMBL3988442, “University of Dundee, Small-Polar-MMV Screening Library” (2021)
# For some of these results: Potency and affinity values are given separately.
# Columns and labels:
# Parameters in all cases: scale not given: direction of the effect not stated beside the values
# [1] = target: Protein translocase subunit SecA (Escherichia coli (strain K12)) (UniProt P10408); assay: Assay to Identify E. coli SecA ATPase Inhibitors; format: functional; settings: 30 µM
# [2] = target: T1, Ubiquitin-activating enzyme e1, putative (Leishmania donovani (strain BPK282A1)) (UniProt E9BSI1); assay: Leishmania donovani Ubiquitin Activating Enzyme (LdE1); format: functional; settings: 30 µM
# T1 sequence (whole entry): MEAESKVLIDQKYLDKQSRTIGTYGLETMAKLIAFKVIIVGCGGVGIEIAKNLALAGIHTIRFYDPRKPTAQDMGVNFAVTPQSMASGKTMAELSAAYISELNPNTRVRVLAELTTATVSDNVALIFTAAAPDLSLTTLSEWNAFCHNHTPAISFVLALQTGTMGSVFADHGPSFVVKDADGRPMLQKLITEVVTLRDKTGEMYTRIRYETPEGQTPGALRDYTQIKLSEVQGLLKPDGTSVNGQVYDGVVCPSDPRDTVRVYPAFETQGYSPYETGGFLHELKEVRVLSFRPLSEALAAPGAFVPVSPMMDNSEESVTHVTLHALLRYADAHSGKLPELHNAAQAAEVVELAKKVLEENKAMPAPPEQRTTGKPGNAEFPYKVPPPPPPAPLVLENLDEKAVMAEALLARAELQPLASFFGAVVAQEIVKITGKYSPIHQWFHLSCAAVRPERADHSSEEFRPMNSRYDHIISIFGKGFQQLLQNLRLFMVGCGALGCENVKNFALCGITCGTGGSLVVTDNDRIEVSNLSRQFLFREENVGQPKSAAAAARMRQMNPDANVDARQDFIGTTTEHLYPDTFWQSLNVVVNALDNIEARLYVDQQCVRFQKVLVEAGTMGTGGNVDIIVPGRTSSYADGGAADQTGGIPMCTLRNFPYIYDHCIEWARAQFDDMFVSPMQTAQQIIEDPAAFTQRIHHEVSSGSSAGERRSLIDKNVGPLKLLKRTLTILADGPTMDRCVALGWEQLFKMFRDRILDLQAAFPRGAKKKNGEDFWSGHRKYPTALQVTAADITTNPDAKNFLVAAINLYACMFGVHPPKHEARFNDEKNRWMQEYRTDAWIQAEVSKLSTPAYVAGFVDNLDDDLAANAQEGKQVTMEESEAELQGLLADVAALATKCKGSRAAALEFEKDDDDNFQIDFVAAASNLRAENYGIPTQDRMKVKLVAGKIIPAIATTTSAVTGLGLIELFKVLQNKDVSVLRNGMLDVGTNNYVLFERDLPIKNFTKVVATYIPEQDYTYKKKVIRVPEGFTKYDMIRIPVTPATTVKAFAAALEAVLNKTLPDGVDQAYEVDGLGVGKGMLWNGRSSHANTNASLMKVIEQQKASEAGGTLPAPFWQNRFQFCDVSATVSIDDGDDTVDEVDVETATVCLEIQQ
# [3] = target: AMP-activated protein kinase, AMPK (Homo sapiens) (UniProt P54646+O43741+P54619+Q9UGJ0+Q9Y478+Q13131+Q9UGI9); assay: AMP-dependent Kinase enzyme assay. An in vitro enzyme assay that detects ADP turnover that is directly proportional to AMPK activity. This uses naive AMPK that is activated during the assay with MK-8722; format: functional; settings: 30 µM
# [4] = target: Sialic acid-binding Ig-like lectin 9 (Homo sapiens) (UniProt Q9Y336); assay: Hs-Siglec9 ALPHAscreen SOP 20170721; settings: 10 µM
# [5] = test system: Trypanosoma cruzi; assay: Trypanosoma cruzi phosphomannomutase and mannose-1-phosphate guanylyltransferase assay; format: functional; settings: 10 µM
# [6] = target: T2, Arginase-2, mitochondrial (Homo sapiens) (UniProt P78540); assay: in vitro enzyme assay to detect the production of urea directly proportional to the activity of Arginase II; format: functional; settings: 33.3 µM; further: in the data most compounds retested in dose-response had high values
# T2 sequence (whole entry): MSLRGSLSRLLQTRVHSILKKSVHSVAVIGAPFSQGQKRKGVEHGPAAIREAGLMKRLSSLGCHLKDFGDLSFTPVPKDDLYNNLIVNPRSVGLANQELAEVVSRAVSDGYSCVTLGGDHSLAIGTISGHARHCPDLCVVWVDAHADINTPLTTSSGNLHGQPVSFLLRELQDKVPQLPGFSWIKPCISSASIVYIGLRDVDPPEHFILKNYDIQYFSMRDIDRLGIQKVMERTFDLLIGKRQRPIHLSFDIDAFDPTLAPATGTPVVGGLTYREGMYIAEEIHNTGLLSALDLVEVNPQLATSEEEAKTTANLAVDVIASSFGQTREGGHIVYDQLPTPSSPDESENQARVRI
# [7] = target: T3, Proteasome subunit beta (Trypanosoma cruzi) (UniProt O96673); assay: Trypanosoma cruzi proteasome chymotrypsin-like activity (TcProtChymo) assay.; further: in the data most compounds retested in dose-response had high values; format: functional; settings: 9.37 µM
# T3 sequence (whole entry): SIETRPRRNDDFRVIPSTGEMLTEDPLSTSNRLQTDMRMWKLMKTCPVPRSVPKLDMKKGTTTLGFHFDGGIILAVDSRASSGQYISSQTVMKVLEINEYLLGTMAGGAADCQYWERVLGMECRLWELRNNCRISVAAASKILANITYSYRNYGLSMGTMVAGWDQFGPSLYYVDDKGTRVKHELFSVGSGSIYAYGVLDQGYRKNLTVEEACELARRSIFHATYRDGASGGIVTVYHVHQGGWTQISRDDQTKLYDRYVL
# [8] = species on record: Homo sapiens; assay: To identify inhibition of the IFN signalling (Jak-Stat) pathway via expression of an eGFP reporter gene under the control of an IFN-stimulated response element (ISRE) containing MxA promoter.; format: functional; settings: 30 µM
# [9] = target: T4, Tyrosyl-tRNA synthetase, putative (Trypanosoma cruzi (strain CL Brener)) (UniProt Q4DSP6); assay: Trypanosoma cruzi tyrosyl tRNA synthetase (TcYRS) _High Tyrosine SOP; format: functional; settings: 30 µM; further: in the data most compounds retested in dose-response had high values
# T4 sequence (whole entry): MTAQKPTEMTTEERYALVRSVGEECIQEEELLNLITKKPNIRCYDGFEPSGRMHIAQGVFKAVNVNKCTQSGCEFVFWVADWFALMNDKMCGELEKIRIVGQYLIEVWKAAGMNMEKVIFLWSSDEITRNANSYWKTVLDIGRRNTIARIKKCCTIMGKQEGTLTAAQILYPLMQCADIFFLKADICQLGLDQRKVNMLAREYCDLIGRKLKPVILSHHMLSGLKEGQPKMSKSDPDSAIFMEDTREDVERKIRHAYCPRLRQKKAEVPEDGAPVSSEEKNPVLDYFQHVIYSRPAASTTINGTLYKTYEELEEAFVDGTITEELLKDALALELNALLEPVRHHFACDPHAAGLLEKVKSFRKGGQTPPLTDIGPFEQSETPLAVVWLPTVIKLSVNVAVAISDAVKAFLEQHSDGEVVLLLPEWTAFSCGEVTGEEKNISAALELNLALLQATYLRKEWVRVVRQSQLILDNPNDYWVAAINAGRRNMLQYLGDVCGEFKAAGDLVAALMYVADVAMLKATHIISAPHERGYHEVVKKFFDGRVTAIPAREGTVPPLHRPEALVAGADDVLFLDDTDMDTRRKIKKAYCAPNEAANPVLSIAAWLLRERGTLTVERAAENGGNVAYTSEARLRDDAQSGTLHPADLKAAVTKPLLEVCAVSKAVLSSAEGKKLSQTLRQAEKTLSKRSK
# [10] = target: T4, Tyrosyl-tRNA synthetase, putative (Trypanosoma cruzi (strain CL Brener)); assay: Trypanosoma cruzi tyrosyl tRNA synthetase (TcYRS) SOP; format: functional; settings: 30 µM
# [11] = target: Chromo domain-containing protein 1 (Saccharomyces cerevisiae (strain ATCC 204508 / S288c) (Baker's yeast)) (UniProt P32657); assay: ScCHD-1 Enzyme Inhibition Assay; format: functional; settings: 30 µM; further: in the data most compounds retested in dose-response had high values
# Chain of Chromo domain-containing protein 1 (Saccharomyces cerevisiae (strain ATCC 204508 / S288c) (Baker's yeast)) (P32657 whole entry, the tested form may be a part): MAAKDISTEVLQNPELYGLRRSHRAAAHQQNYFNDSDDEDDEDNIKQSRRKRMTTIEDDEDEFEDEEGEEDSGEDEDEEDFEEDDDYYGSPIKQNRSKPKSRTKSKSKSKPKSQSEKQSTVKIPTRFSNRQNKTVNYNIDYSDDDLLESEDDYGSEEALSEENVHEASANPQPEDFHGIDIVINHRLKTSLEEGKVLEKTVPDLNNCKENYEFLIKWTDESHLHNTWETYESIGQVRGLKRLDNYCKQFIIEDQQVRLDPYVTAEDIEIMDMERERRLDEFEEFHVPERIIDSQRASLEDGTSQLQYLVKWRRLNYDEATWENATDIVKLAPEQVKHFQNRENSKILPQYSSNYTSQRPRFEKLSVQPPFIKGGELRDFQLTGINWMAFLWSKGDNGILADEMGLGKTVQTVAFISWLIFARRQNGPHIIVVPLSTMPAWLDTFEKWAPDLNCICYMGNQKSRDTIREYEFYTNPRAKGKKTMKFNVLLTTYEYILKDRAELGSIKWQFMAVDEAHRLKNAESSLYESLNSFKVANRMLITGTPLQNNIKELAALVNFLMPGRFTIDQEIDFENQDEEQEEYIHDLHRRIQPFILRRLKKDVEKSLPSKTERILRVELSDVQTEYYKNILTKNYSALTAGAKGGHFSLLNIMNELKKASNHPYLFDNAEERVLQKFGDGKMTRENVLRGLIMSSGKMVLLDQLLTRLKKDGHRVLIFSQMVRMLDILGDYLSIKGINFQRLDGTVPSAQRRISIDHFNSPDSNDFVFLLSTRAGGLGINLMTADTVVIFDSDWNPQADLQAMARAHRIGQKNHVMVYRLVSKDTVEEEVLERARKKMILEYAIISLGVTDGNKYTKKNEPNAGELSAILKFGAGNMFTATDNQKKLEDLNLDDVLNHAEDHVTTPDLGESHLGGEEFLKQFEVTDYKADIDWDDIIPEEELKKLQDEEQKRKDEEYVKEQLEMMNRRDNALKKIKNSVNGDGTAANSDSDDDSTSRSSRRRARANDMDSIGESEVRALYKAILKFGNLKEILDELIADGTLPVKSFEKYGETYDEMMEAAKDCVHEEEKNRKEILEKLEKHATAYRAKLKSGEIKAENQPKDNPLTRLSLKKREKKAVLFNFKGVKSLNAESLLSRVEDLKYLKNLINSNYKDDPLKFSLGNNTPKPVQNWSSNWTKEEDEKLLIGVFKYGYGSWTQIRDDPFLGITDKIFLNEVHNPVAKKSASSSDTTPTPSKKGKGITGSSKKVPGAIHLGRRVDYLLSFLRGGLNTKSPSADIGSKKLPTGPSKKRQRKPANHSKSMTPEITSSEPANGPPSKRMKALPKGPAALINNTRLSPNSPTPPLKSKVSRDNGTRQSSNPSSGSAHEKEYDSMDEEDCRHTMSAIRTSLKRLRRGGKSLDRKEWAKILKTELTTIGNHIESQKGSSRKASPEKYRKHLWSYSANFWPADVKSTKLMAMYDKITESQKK
# Chain of Sialic acid-binding Ig-like lectin 9 (Homo sapiens) (Q9Y336 whole entry): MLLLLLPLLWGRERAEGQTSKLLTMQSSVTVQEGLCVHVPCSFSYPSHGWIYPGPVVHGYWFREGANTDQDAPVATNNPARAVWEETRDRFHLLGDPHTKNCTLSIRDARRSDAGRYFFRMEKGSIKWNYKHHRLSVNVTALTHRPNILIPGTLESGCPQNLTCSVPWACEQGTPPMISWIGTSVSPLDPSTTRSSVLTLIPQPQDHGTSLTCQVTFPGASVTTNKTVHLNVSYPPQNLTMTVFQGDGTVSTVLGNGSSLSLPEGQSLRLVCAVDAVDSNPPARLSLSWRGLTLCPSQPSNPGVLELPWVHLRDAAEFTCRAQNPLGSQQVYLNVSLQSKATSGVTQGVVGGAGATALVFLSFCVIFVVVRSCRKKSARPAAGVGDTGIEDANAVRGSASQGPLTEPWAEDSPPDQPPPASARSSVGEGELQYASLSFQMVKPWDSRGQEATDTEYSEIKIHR
# Chain of Protein translocase subunit SecA (Escherichia coli (strain K12)) (P10408 whole entry): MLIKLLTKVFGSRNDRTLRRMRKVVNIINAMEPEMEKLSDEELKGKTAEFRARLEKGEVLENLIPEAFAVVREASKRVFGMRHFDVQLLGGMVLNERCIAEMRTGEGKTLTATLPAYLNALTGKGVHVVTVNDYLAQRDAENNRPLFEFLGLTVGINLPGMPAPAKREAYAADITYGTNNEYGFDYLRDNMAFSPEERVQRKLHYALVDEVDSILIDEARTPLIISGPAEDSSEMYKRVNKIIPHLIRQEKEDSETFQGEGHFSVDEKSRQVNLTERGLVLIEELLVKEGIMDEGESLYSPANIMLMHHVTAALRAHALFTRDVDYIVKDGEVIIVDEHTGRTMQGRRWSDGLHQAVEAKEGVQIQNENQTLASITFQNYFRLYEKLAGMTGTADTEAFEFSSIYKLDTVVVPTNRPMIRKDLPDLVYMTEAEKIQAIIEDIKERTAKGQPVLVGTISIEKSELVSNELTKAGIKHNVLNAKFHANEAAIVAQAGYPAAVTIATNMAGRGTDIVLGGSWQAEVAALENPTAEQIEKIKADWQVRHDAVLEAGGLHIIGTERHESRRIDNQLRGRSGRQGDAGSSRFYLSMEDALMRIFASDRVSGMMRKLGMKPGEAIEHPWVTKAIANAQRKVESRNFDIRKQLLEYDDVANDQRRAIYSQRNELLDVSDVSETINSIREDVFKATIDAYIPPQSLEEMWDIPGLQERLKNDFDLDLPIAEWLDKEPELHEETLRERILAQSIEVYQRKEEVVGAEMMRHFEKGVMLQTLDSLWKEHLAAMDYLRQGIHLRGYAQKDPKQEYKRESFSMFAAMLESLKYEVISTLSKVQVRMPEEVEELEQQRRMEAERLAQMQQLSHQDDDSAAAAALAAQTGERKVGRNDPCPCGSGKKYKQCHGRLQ
SMILES,Percent Effect [1] [%],Percent Effect [2] [%],Percent Effect [3] [%],Percent Effect [4] [%],Percent Effect [5] [%],Percent Effect [6] [%],Percent Effect [7] [%],Percent Effect [8] [%],Percent Effect [9] [%],Percent Effect [10] [%],Percent Effect [11] [%]
Cc1ccccc1-c1cc(C(=O)N2CCn3c(C)nnc3C2)[nH]n1,-5.53,10.5,-1.51,3.48,6.01,0,4.34,4.27,-0.49,17.1,-10.8
CS(=O)(=O)CC(=O)N1C[C@H]2CCC[C@@]2(COCc2ccccn2)C1,-1.45,2.7,-3.2,0.525,-0.88,11.2,26,-5.57,0,17.9,0.642
COCc1nn(C(C)C)c2c1CCN(Cc1ccc(C)s1)C2,-2.06,2.74,-1.91,-1.63,0.198,5.99,7.62,1.17,2.08,3.7,-2.29
Cc1nc(NCCc2ccc(Cl)cc2)cc(C(=O)N2CCOCC2)n1,0.862,5.2,-3.84,11.5,3.64,-44.1,9.98,23.7,7.53,16.1,-2.1
CCO[C@@H]1CO[C@@]2(CCCN(Cc3scnc3C)C2)C1,-2.88,0,-3.01,9.05,7.14,-5.19,9.85,3.99,-4.17,3.7,-0.793
O=C(c1cc2c(s1)CCC2)N1CCCCC1Cn1cccn1 (configuration not stated),-4.04,10.8,-1.14,3.35,-5.11,-3.88,-0.539,2.18,4.95,6.1,1.75
CC(C(=O)NCc1cccc(N2CC=CC2)c1)n1cccn1 (configuration not stated),-6.41,0,3.53,1.65,-1.5,-1.15,-1.5,22.9,0.49,-2.44,-1.88
COc1ccc(OCC(=O)NS(=O)(=O)c2cc(F)ccc2F)cc1,-8,0,5.69,-4.95,-3.28,-3.33,5.34,22.6,-3.7,-4.88,-2.11
O=C(NCCn1ccnc1)c1ccn(-c2cccc(F)c2)n1,-6.24,15.8,-0.288,-5.43,-11.1,-0.719,2.28,-0.954,0.493,3.7,-2.98
O=C(NCc1ccc(F)cc1)N1CCC(C2OCCO2)CC1,-3.74,7.89,6.23,6.03,-1.66,-8.28,12.4,13.8,6.38,13,-4.56
CC(C)Oc1cc(N2CCC(N3CCC(O)CC3)CC2)nc(N)n1,0.0362,8.11,-10,8.23,4.63,-0.476,11,12.1,8.99,17.1,-4.42
CCc1noc(C(C)N(C)CC(=O)Nc2ccc(C)cc2)n1 (configuration not stated),-4.41,0,2.85,1.79,-2.55,-0.455,-0.887,-0.282,-1.07,-2.5,2.11
Cc1nc(CN2C(=O)C[C@@H]3[C@@H]2CCN3C(=O)C2CCOCC2)cs1,-0.279,8.22,-5.72,3.96,4.17,-5.19,8.82,-4.21,1.04,-3.7,-3.04
CCOCC1CN(S(C)(=O)=O)Cc2ncn(CC3CC3)c21 (configuration not stated),-2.41,13.5,-8.53,6.97,3.81,-1.24,5.58,-4.29,6.45,13.6,-6.43
Cc1[nH]ncc1C(=O)N1CCCC(c2cc(C(F)(F)F)[nH]n2)C1 (configuration not stated),-6.98,8.11,-26.4,5.54,-6.59,-3.51,2.69,14.8,2.97,6.1,3.81
CC1CN(CC(=O)Nc2cccnc2)CCN1c1nccs1 (configuration not stated),-0.157,2.7,-1.61,7.17,-0.464,3.14,1.26,27.8,1.98,-1.22,13.7
Cc1nc(O)cc(C2CCN(Cc3cccc(F)c3F)C2)n1 (configuration not stated),-5.61,20.3,-0.666,-0.896,1.19,-3.94,9.83,2.45,2.15,16.9,-14.2
